Assay outcomes as filed in PubChem.
Most compounds without a hit are left out; they make up all but 2.5% or so of the library.
EWS-Fli block = EWS/Fli-driven NR0B1 reporter inhibitors, primary screen, A673 cells, NR0B1 luciferase, luminescence, MLPCN library. viability-normalised. AID 651661, 2012. hit rate 0.67% among 350,000. inhibition, % at 12.6 µM;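 active = mean inhibition of at least 50% after viability correction, with every replicate also passing that limit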;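 note: firefly luciferase signal divided by Alamar Blue viability fluorescence both relative to DMSO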
LMP1 NFkB inh = EBV LMP1-driven NF-kappaB luciferase reporter inhibitors, primary screen, cell-based, luminescence, single point; LMP1-induced NF-kappaB luciferase reporter cells; hit rate 0.69% among 350,000; inhibition, % at 12.5 µM; in the data active = inhibition above about 41%
TWEAK Fn14 block = inhibitors of TWEAK-Fn14 signaling, primary screen, luciferase reporter cells, uHTS | inhibition, % at 10 µM | hit rate 2% among 360,000 | TWEAK-stimulated Fn14 reporter cells, luciferase luminescence, 8 h; in the data active = inhibition above about 50%
TROY NFkB inh = inhibitors of TROY-driven NF-kB signaling, primary screen, Q293 LMP1-TROYcd cells, NF-kB luciferase, uHTS; hit rate 0.98% among 360,000; Q293 LMP1-TROYcd NF-kB luciferase reporter, 4 h; inhibition, % at 10 µM; AID 1347056, 2019;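 active = compounds whose plate-normalised and pattern-corrected inhibition of the luciferase reporter signal at the single screening dose is 50% or more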
LGR2 inh = inhibitors of bursicon-induced LGR2 CRE-luciferase signal, primary screen, cell-based, HEK293, CRE-luciferase reporter, bursicon stimulation. Drosophila bursicon receptor LGR2 (rickets). AID 720647, 2013. hit rate 0.35% among 380,000. bursicon-stimulated, 4 h. inhibition, % at 9.99 µM;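 active = drop in luminescence signal, shown as inhibition above about 50% in the replicate tests, limit read from the data, passing the limit was not always enough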;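 note: agonist challenge used bursicon conditioned medium at about half maximal strength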
Numbers stand for hits; i = inactive; ? = inconclusive; nt = not tested or not shown.

SMILES	EWS-Fli block	LMP1 NFkB inh	TWEAK Fn14 block	TROY NFkB inh	LGR2 inh
Cc1ccc2[nH]c(=O)c(C3C(C#N)=C(N)Oc4c3ccc3cccnc43)cc2c1 (configuration not stated)	nt	i	i	i	nt
CCOc1c(Cl)cc(/C=N/NC(N)=S)cc1OC	i	i	52	i	i
CCCNC(=O)N1C[C@H](C)[C@H](OC)CN(C)C(=O)c2ccc(NC(=O)CCC)cc2OC[C@@H]1C	i	nt	nt	nt	i
CC1Oc2ccccc2C=C1/C=N/NC(=O)[C@@H](C)NC(=O)OC(C)(C)C (some centres not stated)	i	i	i	66	i
COc1cc(C2C3=C(COC3=O)Oc3cc4c(cc32)OCO4)cc(OC)c1OC(C)=O (configuration not stated)	54.5	i	i	i	i
COc1ccc(-c2nn(-c3ccccc3)cc2C(=O)NC(=S)NNC(=O)c2ccncc2)cc1	i	i	60.2	i	i
COc1ccc2c(c1)c(/C=N/Nc1nc3ccccc3[nH]1)c(C)n2C	i	i	88	54	59
COC(=O)CC1CC2(C(=O)OC)c3[nH]c4ccccc4c3CCN2C1=O (configuration not stated)	i	nt	i	i	i
CCCC(=O)NC(=S)Nc1ccccc1C(F)(F)F	nt	i	i	i	nt
COc1ccc(/C=N/NC(=O)c2nc(-c3ccccc3)cc(-c3ccccc3)n2)cc1	nt	i	i	i	nt
C[C@@H]1CN([C@H](C)CO)C(=O)Cc2cc(NS(C)(=O)=O)ccc2O[C@H]1CN(C)CC1CCCCC1	i	nt	nt	nt	i
O=[N+]([O-])c1cc([N+](=O)[O-])c2oc(-c3ccccc3)c(Br)c2c1O	nt	i	i	69	nt
Cc1ccc(S(=O)(=O)N(C)C[C@@H]2Oc3ccc(NC(=O)Nc4ccc5c(c4)OCO5)cc3CC(=O)N([C@@H](C)CO)C[C@@H]2C)cc1	63	nt	nt	nt	i
COCCn1c(SCC(=O)N2CCCc3ccccc32)nc2c(c1=O)SC(C)C2 (configuration not stated)	i	i	i	i	i
COc1cccc(CNC(=O)C[C@@H]2CC[C@H]3[C@H](COc4ccc(NC(C)=O)cc4C(=O)N3C)O2)c1	i	nt	nt	nt	i
CCc1nnc(NC(=O)CSc2nc(C)c3c(c2C#N)CCCC3)s1	i	i	58	65	i
COc1cc(/C=N/Nc2nc(C)nc3c2cnn3-c2ccccc2)ccc1O	i	i	64	i	58
CCCC(=O)Nc1ccc2c(c1)C(=O)N(C)C[C@H](OC)[C@@H](C)CN(Cc1ccncc1)[C@@H](C)CO2	i	nt	nt	nt	i
c1ccc(-c2cn3c(n2)-c2ccccc2C3)cc1	i	i	72.1	i	?
CCNC(=O)C[C@@H]1CC[C@@H](NS(=O)(=O)c2ccc(C)cc2)[C@@H](CO)O1	i	nt	nt	nt	i
Cc1ccccc1C1CCCN(C(=O)c2cc(COc3c(F)cccc3F)on2)C1 (configuration not stated)	i	i	85.2	i	i
O=C(c1ccccc1Cl)N(C(=O)c1ccccc1Cl)c1nccc(-c2cccs2)n1	nt	i	77	67	nt
O=C1/C(=C\c2ccc(O)cc2)SC(=S)N1Cc1ccccc1	i	i	i	i	i
O=C(/C=C/Nc1ccc(F)cc1F)c1cccs1	nt	i	60	i	79
CCn1cnc2sc(C(=O)Nc3ccc4c(c3)OCO4)c(C)c2c1=O	nt	i	57	nt	nt
O=C(C[C@@H]1C=C[C@@H](NC(=O)C2CCOCC2)[C@H](CO)O1)Nc1ccccc1	i	nt	nt	nt	i
CCCS(=O)(=O)c1cnc(C2COc3ccccc3O2)nc1N (configuration not stated)	86	71	102	81	95
